# Screening results (PubChem BioAssay)
# This is a sample that favours compounds with a hit; in the whole collection about 4.5% have one here.
# TIM10 inh = TIM10 yeast growth inhibition | AID 463195 | S. cerevisiae TIM10 strain growth, BacTiter-Glo luminescence, 24 h | hit rate 1.4% among 330,000 | inhibition, % at 10 µM;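 active = inhibition of 40% or more at the single tested concentration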;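 note: wild-type TIM10 isogenic control strain grown at permissive 25 °C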
# tim23-1 inh = inhibits growth of tim23-1 mutant yeast. inhibition, % at 20 µM. S. cerevisiae tim23-1 growth, BacTiter-Glo luminescence, 24 h. hit rate 1.3% among 330,000;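 active = growth inhibition of the mutant yeast at or above 50%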;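 note: temperature-sensitive mutant grown at 25 °C; plate controls were DMSO-treated mutant yeast for no effect and medium wells lacking yeast for full effect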
# SKKanGAS inh = blocks kanamycin growth of S. pyogenes SKKanGAS strain; BacTiter-Glo, 6 h; inhibition, % at 7.5 µM; hit rate 1.3% among 300,000;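 active = mean replicate score, as percent of positive control median, at least 50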;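 note: strain carries kanamycin resistance gene driven by streptokinase promoter and grows in 40 µg/ml kanamycin; loss of luminescence reflects streptokinase promoter inhibition or plain growth inhibition; 0% = median of DMSO wells and 100% = positive control at its reference dose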
# NALP3 yeast inh = NALP3 inhibition in yeast. Yeast reconstituted NLRP3/ASC/caspase-1, beta-gal luminescence, 24 h. inhibition, % at 10 µM. hit rate 0.39% among 330,000;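 active = inhibition of 50% or more; inactive = inhibition below 50%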;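 note: plate controls were induced DMSO wells for no effect and uninduced yeast grown without galactose for full effect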
# tim10-1 inh = growth inhibitors of tim10-1 mutant yeast | inhibition, % at 20 µM | hit rate 2.2% among 330,000 | S. cerevisiae tim10-1 ts strain growth, BacTiter-Glo, 24 h;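 active = inhibition of at least 40%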;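 note: mutant grown at 25 °C; 0% = DMSO wells with yeast and 100% = wells holding no yeast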
# PfHsp90 set2 = inhibits growth of yeast expressing Plasmodium falciparum Hsp90; S. cerevisiae expressing PfHsp90, BacTiter-Glo ATP, 48 h; yeast lacking PDR1 and PDR3 efflux regulators; inhibition, % at 9.4 µM; hit rate 0.32% among 310,000;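 active = every replicate shows inhibition above about 80%, whatever the replicate mean, limit read from the data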;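 note: 0% = DMSO neutral controls and 100% = 20 µM radicicol positive controls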
# tim10-1 confirm = confirmation of tim10-1 mutant yeast growth inhibitors | shares compounds with tim10-1 inh | S. cerevisiae tim10-1 ts strain growth, BacTiter-Glo, 24 h | inhibition, % at 20 µM | hit rate 56% among 7,400 | AID 463213;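 active = inhibition of yeast growth at or above a set limit in either of two repeat tests at 20 µM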;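 note: tim10-1 mutant grown at permissive 25 °C to find synthetic lethal compounds; 0% = DMSO yeast wells and 100% = medium wells without yeast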
# * hit, by the source's call; / = not tested or not shown.
SMILES,TIM10 inh,tim23-1 inh,SKKanGAS inh,NALP3 yeast inh,tim10-1 inh,PfHsp90 set2,tim10-1 confirm
O=C1CN(C(=O)/C=C/c2cccc(Cl)c2)c2ccccc2N1,26.9,22.1,-15.3,20.5,40.6*,2.2,33.6*
CCO[C@H]1OC(C(=O)NCc2ccccc2)=C[C@@H](C(C)(C)C)[C@@H]1CCCO,3.8,14.9,-2.2,6.6,9.2,-4.9,/
Cc1ccc(-n2cccc2/C=C2\C(=N)N3N=C(C(C)C)SC3=NC2=O)cc1,20.0,45.6,43.4,20.4,41.6*,-64.8,25.9
C=CCC1Cc2c(cccc2[N+](=O)[O-])C(CC=C)N1 (stereo not given),17.7,33.5,1.4,-7.0,48.8*,-0.6,22.1
CCOc1ncccc1C(=O)Nc1ccc2c(c1)OCCCO2,16.1,14.9,/,37.4,11.1,-5.5,/
Fc1ccccc1CNc1nc(-c2cccnc2)nc2ccccc12,24.3,35.5,-1.8,16.5,26.5,18.5,/
CN(C)c1ccc(/C=N/NC(=O)c2ccccc2)cc1,7.2,-0.3,7.5,11.0,-13.3,-13.2,/
Cc1cc(O)c(C(C[N+](=O)[O-])c2ccc(Cl)cc2Cl)c(=O)o1 (stereo not given),27.3,27.3,0.3,11.9,42.6*,/,26.0
O=C(C1CCC1)N1CCc2cc(S(=O)(=O)NCC3COc4ccccc4O3)ccc21 (stereo not given),26.4,0.6,5.7,9.1,11.4,-22.4,/
Cc1nn(-c2ccccc2)c(Cl)c1/C=N/Nc1ccc(S(=O)(=O)Nc2ccccc2C(=O)O)cc1[N+](=O)[O-],5.3,30.6,118.6*,10.7,42.3*,-16.8,36.3*
CC1CCCN(C(=S)SCC(=O)c2cc(Br)cc(Br)c2O)C1 (stereo not given),38.0,41.6,56.3*,-4.6,50.4*,/,46.5*
Cc1nnc(C)n1/N=C/c1ccc(O)cc1,14.3,1.6,0.0,9.9,0.7,-2.9,/
O=C1NC(=O)N(C2CCCCC2)CC1Br (stereo not given),/,/,/,/,/,5.8,/
Cc1ccc(Nc2c(-c3ccccc3O)nc3cnccn23)cc1,13.8,46.9,8.8,20.8,40.1*,-1.9,26.9
COc1ccc(NC(=O)c2ccc3c(c2)C(=O)N(CC2CCCO2)C3=O)c(OC)c1 (stereo not given),-17.6,-4.8,2.3,10.2,-22.6,-74.0,/
c1ccc(-c2ccc(-c3ccncn3)cc2)cc1,-140.3,-107.8,-8.6,26.7,-122.7,-4.6,/
COc1ccc(/C=N/NC(=O)c2cccc(Br)c2)cc1COc1ccccn1,-11.4,-4.3,-1.2,12.3,7.6,4.8,/
CC1=C(C(=O)Nc2cccc(C(=O)NC3CCCC(C)C3C)c2)SCCO1 (stereo not given),5.1,40.1,21.3,14.5,49.3*,-9.9,9.6
CC(C)c1cc(-c2cc(C(=O)NCc3ccccc3)on2)nc(NCC2CC2)n1,15.6,48.0,28.0,31.2,44.2*,-31.3,28.6
N#CCSc1nc2c(c(C3CC=CCC3)c1C#N)CCC2 (stereo not given),5.9,31.0,5.7,28.8,47.2*,-17.3,35.1*
Cc1cc(=O)n2c3c(sc2n1)C(=O)N(Cc1ccccc1)C3=O,20.9,29.0,-1.4,15.2,40.3*,/,33.8*
COC(=O)c1nnn(-c2nonc2N)c1CN1CCCC1,7.9,-0.3,0.6,13.8,-3.6,-5.0,/
CCN(CC)C(=O)C1CCN(S(=O)(=O)c2c(C)noc2/C=C/c2cccc(C)c2)CC1,15.7,33.6,5.0,-13.3,41.2*,-6.2,9.7
Cn1cnnc1Sc1ccc(C(F)(F)F)cc1[N+](=O)[O-],-6.5,-4.5,1.1,7.7,-7.3,-5.0,/
